Experimental data published in PubChem BioAssay AID2284357 (EPA ToxCast).
Records with an inconclusive call do not appear. The source made the active and inactive calls. How the source made its calls: active means hit-call score of the fitted dose curve at least 0.9, where 1 is the maximum; inconclusive means response in the unintended direction; inactive means score below 0.9.

The compounds below were run on zebrafish Androgen Receptor (AR), gene 100005148 (assay: ATG_zfAR_EcoTox2: Attagene TRANS-FACTORIAL EcoTox-2 HepG2 Assay for zebrafish Androgen Receptor (AR)).
Method: ATG_EcoTox2 is a cell-based, multiplexed assay created by modifying the existing Attagene TRANS-FACTORIAL system to include a panel of nuclear receptors from some or all the following species: human (Homo sapiens), african clawed frog (Xenopus laevis), rainbow trout (Oncorhynchus mykiss), japanese medaka (Oryzias latipes), and zebrafish (Danio rerio). The ECOTOX2-FACTORIAL format uses HepG2, a human liver cell line, with measurements taken at 24 hours after chemical dosing in a 24-well plate. ATG_zfAR_EcoTox2 is one of 29 assay components calculated in the ATG_EcoTox2 assay. It is designed to make measurements of mRNA induction, a form of inducible reporter, as detected with fluorescence intensity signals by Reverse transcription polymerase chain reaction (RT-PCR) and Capillary electrophoresis technology.The assay endpoint ATG_zfAR_EcoTox2 was analyzed in the positive analysis fitting direction relative to DMSO as the negative control and baseline of activity. Using a type of inducible reporter, measures of mRNA for gain-of-signal activity can be used to understand the reporter gene at the transcription factor-level as they relate to the gene AR. Furthermore, this assay endpoint can be referred to as a primary readout, because this assay has produced multiple assay endpoints where this one serves a reporter gene function. To generalize the intended target to other relatable targets, this assay endpoint is annotated to the nuclear receptor intended target family, where the subfamily is steroidal.
Human liver HepG2 cells are transiently transfected with multiple reporter transcription units (MRTUs) in 6-well plates using FuGene 6 reagent (Roche; 3 ml FuGene/1 mg DNA). The MRTU constructs are regulated by a cis-regulating element (promoter). Each RTU expresses a GAL4-UAS that regulates the transcription of a nearby target reporter gene sequence. A major difference between the CIS and TRANS system is that in CIS activities of endogenous TFs are measured, whereas the TRANS assay evaluates changes in activities of exogenous, chimeric NR-Gal4 proteins. […] At the end of 24 hour incubation, total RNA was isolated using TriZol reagent (Invitrogen). The isolated RNA is then reverse-transcribed using oligo(dT) primer and Mo-MLV reverse transcriptase (Invitrogen) with DNAse I (Ambion) treatment for 30 min. The one-tenth of the produced cDNA was amplified by PCR using Taq DNA polymerase (Invitrogen) and two reporter sequence-specific primers. The PCR products were fluorescently labeled by primer extension with 6-arboxyfluorescein (6-FAM) 5'-labeled reporter sequence-specific primer (2 min at 95 C, 20 s at 68 C and 10 min at 72 C) and these products were digested with 5U of HpaI (New England Biolabs) for 2h at 37 C. The fragments were purified using Qiaquick PCR columns (Qiagen), analyzed on an ABI 3130xL genetic analyzer (Applied Biosystems) with peak positions identified by using a set of X-rhodamine (ROX)-labeled MapMarker1000 molecular weight standards (BioVentures). The raw capillary electrophoresis data was processed using Attagraph software (Attagene).

Structure (SMILES) | outcome
Cc1ccc(C)c(OCCCC(C)(C)C(=O)O)c1 | inactive
C=C(c1ccc(C(=O)O)cc1)c1cc2c(cc1C)C(C)(C)CCC2(C)C | inactive
CC(c1cc2ccccc2s1)N(O)C(N)=O (centres undefined) | inactive
CC(C)(Oc1ccc(C2CC2(Cl)Cl)cc1)C(=O)O (centres undefined) | inactive
CC(C)OC(=O)C(C)(C)Oc1ccc(C(=O)c2ccc(Cl)cc2)cc1 | inactive
C[C@@H]1C[C@H]2[C@@H]3CCC4=CC(=O)C=C[C@]4(C)[C@@]3(F)[C@@H](O)C[C@]2(C)[C@@]1(O)C(=O)COP(=O)(O)O | inactive
Cc1cccc(Nc2cc(Cl)nc(SCC(=O)O)n2)c1C | inactive
CC(C)(Oc1ccc(Cl)cc1)C(=O)O | inactive
C[C@]12C=CC(=O)C=C1CC[C@@H]1[C@@H]2C(=O)C[C@@]2(C)[C@H]1CC[C@]2(O)C(=O)CO | inactive
